Source: PubChem (Broad Institute)
PGC1a acetyl inh = lowers PGC1a acetylation signal in U2OS cells | AlphaScreen anti-acetyl-lysine; with virally co-expressed GCN5 acetyltransferase | inhibition, % at 15.6 µM | 350,000 compounds, 0.17% hits | AID 651687;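 active means every replicate shows inhibition of at least 40%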;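 further: 0% = neutral control wells and 100% = positive control wells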
rRNA inh HTS = selective bacterial rRNA inhibition in E. coli; 350,000 compounds, 1.6% hits; AID 720706; GFP signal change (wild-type ribosome), % (no concentration beside the values); E. coli WT GFP vs humanized-ribosome RFP mutants, fluorescence, 24 h; hits give low values; DMSO median 0, no signal -100;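 active means significant combined selectivity score with lowered wild-type GFP, culture density cut under 30%, mutant RFP and density less affected; inactive means any of these conditions unmet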
PAX8 inh HTS = inhibitors of PAX8 transcriptional activity in RMG-I cells; RMG-I TPO-luciferase reporter, SteadyGlo, 24 h; inhibition, % at 12.6 µM; 360,000 compounds, 1.2% hits;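 active means mean replicate inhibition at least 60% with every replicate also reaching 60%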;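 further: luciferase light reporting Pax8 driven TPO promoter activity; plate controls were median of neutral control wells for no effect and mitoxantrone controls for full effect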
LGR2 inh = Drosophila LGR2 receptor signaling inhibition. HEK293 LGR2, CRE-luciferase, bursicon-stimulated, 4 h. inhibition, % at 9.99 µM. 380,000 compounds, 0.35% hits;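 active means drop in luminescence signal, shown as inhibition above about 50% in the replicate tests, limit read from the data, passing the limit was not always enough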;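 further: agonist challenge used bursicon conditioned medium at about half maximal strength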
EWS-Fli block = blocks EWS/Fli oncoprotein-driven transcription; A673 NR0B1-luciferase reporter, viability-normalised; inhibition, % at 12.6 µM; 350,000 compounds, 0.67% hits; AID 651661;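 active means mean inhibition of at least 50% after viability correction, with every replicate also passing that limit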;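 further: firefly luciferase signal divided by Alamar Blue viability fluorescence both relative to DMSO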
SIRT5 block = sirtuin-5 (human) deacylase inhibition; Q9NXA8; Purified SirT5, succinyl-peptide AMC, trypsin-coupled fluorescence; inhibition, % at 15 µM; 330,000 compounds, 1.1% hits; AID 652115; in the data active means inhibition above about 15%
Target sequence (Q9NXA8 whole entry, looked up): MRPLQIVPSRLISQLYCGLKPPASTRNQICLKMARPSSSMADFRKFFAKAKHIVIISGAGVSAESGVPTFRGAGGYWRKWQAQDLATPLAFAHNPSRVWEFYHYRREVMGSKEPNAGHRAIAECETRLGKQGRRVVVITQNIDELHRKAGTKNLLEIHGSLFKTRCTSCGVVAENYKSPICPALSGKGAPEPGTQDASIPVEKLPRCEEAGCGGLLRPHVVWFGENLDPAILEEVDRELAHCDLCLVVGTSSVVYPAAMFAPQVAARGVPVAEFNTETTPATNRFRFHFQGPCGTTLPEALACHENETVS
An asterisk follows results filed as active; x = no result shown; ! = not active in a repeat. Hits are enriched below; roughly 3.4% of the tested compounds scored in any of these assays.

SMILES	PGC1a acetyl inh	rRNA inh HTS	PAX8 inh HTS	LGR2 inh	EWS-Fli block	SIRT5 block
CC1(C)CC(=O)C2=C(C1)OC(c1ccc(O)cc1)C(C#N)=C2N (stereo not given)	4	-2	81*	-6	10	x
C/C=C/c1cnc2c(c1)C(=O)N([C@@H](C)CO)C[C@@H](C)[C@H](CN(C)C(=O)Nc1ccc(OC)cc1)O2	-7	0	x	11	-4	1
COCC#Cc1cnc2c(c1)C(=O)N([C@@H](C)CO)C[C@H](C)[C@H](CN(C)C(=O)c1cnccn1)O2	4	6	x	-14	-4	1
CC(=O)Nc1ccc(NC(=S)NC(=O)C2CC2)cc1	x	2	-48	-26	x	-1
CCOc1ccc(C(=O)Nc2cc(-c3nc4ccccc4[nH]3)ccc2C)cc1[N+](=O)[O-]	6	x	x	x	x	x
CN1[C@@H]2c3ccc(-c4ccc(F)cc4)c(=O)n3C[C@@H]2[C@@H](CO)[C@@H]1C(=O)NCC1CC1	-5	1	-2	-14	-5	2
Cc1ccc(Nc2c(-c3ccc(C)o3)nc3cnccn23)cc1	0	6	4	x	-15	2
CNC(=S)c1cc(C(C)(C)C)c(O)c(C(C)(C)C)c1	x	-21*	-5	2	4	-5
COc1ccc2c3c([nH]c2c1)[C@H](CO)N(C(=O)C1CC1)CC31CN(C(=O)c2ccncc2)C1	x	5	-3	-6	-4	15*
O=C1CC(N2CCC(c3nc4ccccc4[nH]3)CC2)C(=O)N1c1ccccc1F (stereo not given)	-10	20	3	-15	-1	18*
C[C@@H]1CN([C@@H](C)CO)C(=O)c2cccc(NC(=O)CCCCCC(=O)Nc3ccccc3N)c2O[C@H]1CN(C)S(=O)(=O)c1cn(C)cn1	7	-1	-37	-2	39	x
O=C(C1CCCN(S(=O)(=O)c2cccc3nonc23)C1)N1CCN(c2ccccc2)CC1 (stereo not given)	-5	-29*	x	-1	15	-10
Cc1c(Cc2ccccc2)sc(NC(=O)C(C)(C)C)c1C(N)=O	x	-30*	48	-2	17	-2
CC(=O)c1cccc(NC(=O)COC(=O)c2n[nH]c3ccccc23)c1	-3	-23*	-7	-27	-10	-2
Nc1ncnc2nc[nH]c12	-3	-17	-10	-12	-16	44*!
CNCC[C@@H](Oc1ccccc1C)c1ccccc1	-10	7	19	9	3	-2
COc1ccc2c3c([nH]c2c1)[C@H](CO)N(Cc1cccc(Cl)c1)CC31CN(C(C)=O)C1	19	-6	-17	6	11	7
Cn1cnc(S(=O)(=O)N[C@@H]2CC[C@H](CC(=O)Nc3ccc(-c4ccccc4)cc3)O[C@H]2CO)c1	7	-2	1	21	-4	1
COCC(=O)Nc1ccc2c(c1)C(=O)N(C)C[C@@H](OC)[C@@H](C)CN(CCC(F)(F)F)[C@H](C)CO2	-2	-1	-2	5	-7	0
CC(=O)N(c1ccccc1C)S(=O)(=O)c1ccc(Cl)cc1	x	-23	12	2	2	x
COc1cccc(Nc2nc(N)nc(C(F)(F)F)n2)c1	x	x	-73	x	x	x
O=c1[nH]nc(Sc2ncnc3sccc23)n1CCc1ccccc1	x	x	83*	x	x	x
CCOc1ccc(C(=O)Nc2nc(C)c(C(=O)OC)s2)cc1	-4	5	-62	-55	73*	-2
O=c1cc2oc3cc(O)c(O)cc3c(-c3ccccc3[N+](=O)[O-])c-2cc1O	x	-38	102*	19	-55	16*
Cc1ccc(CSc2nnc(C(F)(F)F)n2Cc2ccc(F)cc2)cc1	-4	-27*	x	-11	-19	-3
SMILES	PGC1a acetyl inh	rRNA inh HTS	PAX8 inh HTS	LGR2 inh	EWS-Fli block	SIRT5 block
COc1ccc(N2CCN(C(=O)NCc3ccc(C)cc3)CC2)cc1	3	2	-1	14	0	-3
COc1cccc(C(=O)Oc2ccc(N3C(=O)CCC3=O)c(C)c2)c1	-7	-4	-12	4	-5	16*
CC1CC(C)CN(C(=O)c2ccc(NC(=O)c3ccc(=O)[nH]c3)cc2)C1 (stereo not given)	1	8	0	-2	2	x
CN(C)CCCNC(=O)[C@H]1[C@H](CO)[C@H]2Cn3c(ccc(C4=CCCCC4)c3=O)[C@@H]1N2Cc1cocn1	x	0	x	5	-2	-37
O=S(=O)(c1ccc(F)cc1)c1snnc1-c1ccccc1	x	-31	58	58*	40	0
CN/N=C(\Cc1nc2ccccc2[nH]1)c1ccc([N+](=O)[O-])cc1	x	-22*	-13	-25	-20	1
Cn1nnnc1Sc1ncnc2scc(-c3cccc(F)c3)c12	-11	20	105*	83*	29	-3
O=C(O)c1cccc2c1-c1ccccc1/C2=N\Nc1ccccc1	-7	-39*	-87	-46	-88	3
COc1cccc(NC(=O)C(C)OC(=O)c2n[nH]c3ccccc23)c1 (stereo not given)	-9	-27*	-10	-16	-26	0
CC=Cc1ccc2n(c1=O)C[C@H]1[C@H](CO)[C@@H](C(=O)NCC(F)(F)F)[C@@H]2N1C(=O)C1CCCC1 (mixture of isomers)	x	-2	x	x	x	x
C[C@H](CO)N1C[C@H](C)[C@H](CN(C)C(=O)NC2CCCCC2)Oc2ccc(NC(=O)CCCCCC(=O)Nc3ccccc3N)cc2C1=O	x	-1	x	14	x	x
CC(C)=CCC/C(C)=C/CNC(=O)C[C@H]1C[C@H](C(=O)N2CCOCC2)[C@@]2(C)c3[nH]c4ccc(Cl)cc4c3CCN2C1=O	-2	1	104*	63*	36	1
C=CCOC(=O)[C@@]12O[C@]3(COC[C@H](c4ccccc4)N3C1=O)[C@@H]1C(=O)N(c3ccccc3)C(=O)[C@@H]12	17	x	-14	x	-10	-7
O=C(Nc1ccc(OC(F)F)c(Cl)c1)c1cccc(OC(F)F)c1	-4	x	x	x	x	x
COc1ccccc1NC(=O)CSCc1ccc([N+](=O)[O-])cc1	x	x	6	15	x	x
O=C(Nc1nc2c(Cl)ccc(Cl)c2s1)C1CC1	-2	-4	25	-7	-4	2
Cc1ccc(C(=O)Nc2ccccn2)cc1S(=O)(=O)N1CCOCC1	-3	8	-13	7	-14	-5
